Laboratory results reported in ChEMBL document CHEMBL2218924, “A broad activity screen in support of a chemogenomic map for kinase signalling research and drug discovery” (Biochem J, 2013).

Assays:
[1] = target: T1, Ephrin type-B receptor 1 (Homo sapiens) (UniProt P54762); conditions: at 10 µM
T1 sequence (whole entry): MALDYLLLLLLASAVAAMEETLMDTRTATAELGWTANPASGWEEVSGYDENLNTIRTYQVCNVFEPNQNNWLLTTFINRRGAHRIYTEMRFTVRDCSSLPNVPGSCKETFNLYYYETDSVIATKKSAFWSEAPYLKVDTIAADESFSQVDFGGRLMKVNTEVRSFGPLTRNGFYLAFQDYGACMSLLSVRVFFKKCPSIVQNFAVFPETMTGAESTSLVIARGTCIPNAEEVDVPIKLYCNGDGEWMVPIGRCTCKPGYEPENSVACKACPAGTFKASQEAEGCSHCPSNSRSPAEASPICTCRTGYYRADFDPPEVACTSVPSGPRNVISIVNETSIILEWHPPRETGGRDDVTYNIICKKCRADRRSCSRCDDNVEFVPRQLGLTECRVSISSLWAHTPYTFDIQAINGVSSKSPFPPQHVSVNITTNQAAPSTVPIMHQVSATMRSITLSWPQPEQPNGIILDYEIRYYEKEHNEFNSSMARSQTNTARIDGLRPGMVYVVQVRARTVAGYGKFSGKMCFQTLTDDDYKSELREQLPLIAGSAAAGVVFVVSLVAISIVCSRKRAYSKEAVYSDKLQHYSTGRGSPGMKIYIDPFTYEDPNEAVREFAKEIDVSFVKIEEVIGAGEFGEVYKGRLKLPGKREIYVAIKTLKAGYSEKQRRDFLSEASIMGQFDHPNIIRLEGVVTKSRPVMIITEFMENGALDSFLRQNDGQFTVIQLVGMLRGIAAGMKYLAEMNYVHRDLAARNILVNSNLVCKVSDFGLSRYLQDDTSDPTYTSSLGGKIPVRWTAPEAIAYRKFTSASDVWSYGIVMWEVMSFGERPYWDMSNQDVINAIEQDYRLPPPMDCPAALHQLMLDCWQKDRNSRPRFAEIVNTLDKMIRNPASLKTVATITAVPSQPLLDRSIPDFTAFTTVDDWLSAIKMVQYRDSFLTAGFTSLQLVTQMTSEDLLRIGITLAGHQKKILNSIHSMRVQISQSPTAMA

[2] = target: T2, Ephrin type-B receptor 2 (Homo sapiens) (UniProt P29323); conditions: at 1 µM
T2 sequence (whole entry): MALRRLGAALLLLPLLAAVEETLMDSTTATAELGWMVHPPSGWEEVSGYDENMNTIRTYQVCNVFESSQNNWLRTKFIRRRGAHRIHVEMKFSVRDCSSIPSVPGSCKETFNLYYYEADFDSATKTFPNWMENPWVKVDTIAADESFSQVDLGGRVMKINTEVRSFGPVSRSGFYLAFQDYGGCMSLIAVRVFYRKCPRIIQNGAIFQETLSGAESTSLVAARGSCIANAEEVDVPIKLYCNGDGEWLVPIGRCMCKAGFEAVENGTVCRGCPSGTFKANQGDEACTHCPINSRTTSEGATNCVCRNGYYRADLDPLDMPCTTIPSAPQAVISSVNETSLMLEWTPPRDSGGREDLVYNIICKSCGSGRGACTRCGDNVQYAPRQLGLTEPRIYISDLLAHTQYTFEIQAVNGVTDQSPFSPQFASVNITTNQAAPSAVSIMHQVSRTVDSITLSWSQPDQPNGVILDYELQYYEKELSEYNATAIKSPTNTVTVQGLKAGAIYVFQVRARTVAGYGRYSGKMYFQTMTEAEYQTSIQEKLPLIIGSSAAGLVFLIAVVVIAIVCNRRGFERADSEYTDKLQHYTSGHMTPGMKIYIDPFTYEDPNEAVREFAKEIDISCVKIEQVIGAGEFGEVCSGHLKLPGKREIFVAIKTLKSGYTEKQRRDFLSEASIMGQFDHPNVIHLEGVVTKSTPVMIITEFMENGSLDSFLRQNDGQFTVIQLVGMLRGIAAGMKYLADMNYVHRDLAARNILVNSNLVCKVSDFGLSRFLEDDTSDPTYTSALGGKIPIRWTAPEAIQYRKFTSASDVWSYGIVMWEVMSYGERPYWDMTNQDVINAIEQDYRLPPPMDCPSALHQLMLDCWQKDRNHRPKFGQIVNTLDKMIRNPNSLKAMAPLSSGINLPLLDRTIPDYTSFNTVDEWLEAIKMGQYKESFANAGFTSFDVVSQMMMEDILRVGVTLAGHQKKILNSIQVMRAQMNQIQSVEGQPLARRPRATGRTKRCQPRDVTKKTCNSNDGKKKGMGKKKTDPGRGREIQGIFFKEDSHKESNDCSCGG

[3] = target: T2, Ephrin type-B receptor 2 (Homo sapiens); conditions: at 10 µM
[4] = target: T3, Ephrin type-B receptor 3 (Homo sapiens) (UniProt P54753); conditions: at 1 µM
T3 sequence (whole entry): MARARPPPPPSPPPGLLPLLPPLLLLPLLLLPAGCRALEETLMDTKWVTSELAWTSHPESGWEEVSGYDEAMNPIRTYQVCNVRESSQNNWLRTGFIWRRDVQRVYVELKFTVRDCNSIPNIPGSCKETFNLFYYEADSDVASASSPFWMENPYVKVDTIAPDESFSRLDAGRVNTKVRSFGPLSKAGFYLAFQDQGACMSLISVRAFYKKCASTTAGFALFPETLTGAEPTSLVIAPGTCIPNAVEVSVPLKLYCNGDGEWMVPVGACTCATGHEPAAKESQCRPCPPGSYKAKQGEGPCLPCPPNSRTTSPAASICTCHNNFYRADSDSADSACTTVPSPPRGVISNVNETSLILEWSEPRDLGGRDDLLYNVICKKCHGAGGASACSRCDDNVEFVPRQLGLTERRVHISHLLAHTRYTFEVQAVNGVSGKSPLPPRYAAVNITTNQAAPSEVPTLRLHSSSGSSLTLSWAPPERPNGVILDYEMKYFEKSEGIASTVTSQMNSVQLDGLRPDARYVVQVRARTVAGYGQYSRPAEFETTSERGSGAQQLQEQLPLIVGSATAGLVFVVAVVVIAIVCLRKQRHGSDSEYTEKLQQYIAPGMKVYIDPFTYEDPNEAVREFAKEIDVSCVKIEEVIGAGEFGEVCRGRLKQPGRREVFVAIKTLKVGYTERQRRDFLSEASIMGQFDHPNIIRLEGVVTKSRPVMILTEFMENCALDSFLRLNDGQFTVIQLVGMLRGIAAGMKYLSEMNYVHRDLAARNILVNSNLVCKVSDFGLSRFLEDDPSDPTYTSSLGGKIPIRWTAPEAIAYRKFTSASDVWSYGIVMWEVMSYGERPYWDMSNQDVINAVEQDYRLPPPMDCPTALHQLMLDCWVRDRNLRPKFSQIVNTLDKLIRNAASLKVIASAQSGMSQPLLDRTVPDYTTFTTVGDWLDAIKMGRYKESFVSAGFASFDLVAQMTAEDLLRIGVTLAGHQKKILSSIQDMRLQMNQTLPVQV

[5] = target: T3, Ephrin type-B receptor 3 (Homo sapiens); conditions: at 10 µM
[6] = target: T4, Ephrin type-B receptor 4 (Homo sapiens) (UniProt P54760); conditions: at 1 µM
T4 sequence (whole entry): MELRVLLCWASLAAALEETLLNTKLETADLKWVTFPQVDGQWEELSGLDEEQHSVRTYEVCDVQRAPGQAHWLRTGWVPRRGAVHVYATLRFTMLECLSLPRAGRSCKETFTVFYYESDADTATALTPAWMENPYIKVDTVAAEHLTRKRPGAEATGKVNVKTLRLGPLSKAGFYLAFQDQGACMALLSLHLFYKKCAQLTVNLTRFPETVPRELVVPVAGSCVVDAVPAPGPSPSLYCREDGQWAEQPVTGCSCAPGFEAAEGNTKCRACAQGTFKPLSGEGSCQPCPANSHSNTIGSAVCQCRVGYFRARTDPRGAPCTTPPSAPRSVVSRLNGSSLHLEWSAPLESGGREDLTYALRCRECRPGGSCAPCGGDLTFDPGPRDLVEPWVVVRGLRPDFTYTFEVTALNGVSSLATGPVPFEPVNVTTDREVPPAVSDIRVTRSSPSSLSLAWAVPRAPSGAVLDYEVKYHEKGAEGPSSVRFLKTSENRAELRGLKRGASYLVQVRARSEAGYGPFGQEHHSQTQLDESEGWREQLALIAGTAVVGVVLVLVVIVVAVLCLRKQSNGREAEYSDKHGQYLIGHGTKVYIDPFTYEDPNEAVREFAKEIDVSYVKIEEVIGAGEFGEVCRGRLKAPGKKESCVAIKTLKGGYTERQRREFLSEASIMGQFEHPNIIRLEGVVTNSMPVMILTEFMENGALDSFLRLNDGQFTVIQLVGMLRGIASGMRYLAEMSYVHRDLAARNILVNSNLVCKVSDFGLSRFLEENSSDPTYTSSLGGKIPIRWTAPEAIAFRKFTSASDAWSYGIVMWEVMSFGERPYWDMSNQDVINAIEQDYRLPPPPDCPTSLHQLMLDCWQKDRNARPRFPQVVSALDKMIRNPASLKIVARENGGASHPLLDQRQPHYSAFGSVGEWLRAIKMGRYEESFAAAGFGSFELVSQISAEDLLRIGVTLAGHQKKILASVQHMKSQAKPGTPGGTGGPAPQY

[7] = target: T4, Ephrin type-B receptor 4 (Homo sapiens); conditions: at 10 µM
[8] = target: Receptor tyrosine-protein kinase erbB-4 (Homo sapiens) (UniProt Q15303); conditions: at 1 µM
Chain of Receptor tyrosine-protein kinase erbB-4 (Homo sapiens) (Q15303 whole entry): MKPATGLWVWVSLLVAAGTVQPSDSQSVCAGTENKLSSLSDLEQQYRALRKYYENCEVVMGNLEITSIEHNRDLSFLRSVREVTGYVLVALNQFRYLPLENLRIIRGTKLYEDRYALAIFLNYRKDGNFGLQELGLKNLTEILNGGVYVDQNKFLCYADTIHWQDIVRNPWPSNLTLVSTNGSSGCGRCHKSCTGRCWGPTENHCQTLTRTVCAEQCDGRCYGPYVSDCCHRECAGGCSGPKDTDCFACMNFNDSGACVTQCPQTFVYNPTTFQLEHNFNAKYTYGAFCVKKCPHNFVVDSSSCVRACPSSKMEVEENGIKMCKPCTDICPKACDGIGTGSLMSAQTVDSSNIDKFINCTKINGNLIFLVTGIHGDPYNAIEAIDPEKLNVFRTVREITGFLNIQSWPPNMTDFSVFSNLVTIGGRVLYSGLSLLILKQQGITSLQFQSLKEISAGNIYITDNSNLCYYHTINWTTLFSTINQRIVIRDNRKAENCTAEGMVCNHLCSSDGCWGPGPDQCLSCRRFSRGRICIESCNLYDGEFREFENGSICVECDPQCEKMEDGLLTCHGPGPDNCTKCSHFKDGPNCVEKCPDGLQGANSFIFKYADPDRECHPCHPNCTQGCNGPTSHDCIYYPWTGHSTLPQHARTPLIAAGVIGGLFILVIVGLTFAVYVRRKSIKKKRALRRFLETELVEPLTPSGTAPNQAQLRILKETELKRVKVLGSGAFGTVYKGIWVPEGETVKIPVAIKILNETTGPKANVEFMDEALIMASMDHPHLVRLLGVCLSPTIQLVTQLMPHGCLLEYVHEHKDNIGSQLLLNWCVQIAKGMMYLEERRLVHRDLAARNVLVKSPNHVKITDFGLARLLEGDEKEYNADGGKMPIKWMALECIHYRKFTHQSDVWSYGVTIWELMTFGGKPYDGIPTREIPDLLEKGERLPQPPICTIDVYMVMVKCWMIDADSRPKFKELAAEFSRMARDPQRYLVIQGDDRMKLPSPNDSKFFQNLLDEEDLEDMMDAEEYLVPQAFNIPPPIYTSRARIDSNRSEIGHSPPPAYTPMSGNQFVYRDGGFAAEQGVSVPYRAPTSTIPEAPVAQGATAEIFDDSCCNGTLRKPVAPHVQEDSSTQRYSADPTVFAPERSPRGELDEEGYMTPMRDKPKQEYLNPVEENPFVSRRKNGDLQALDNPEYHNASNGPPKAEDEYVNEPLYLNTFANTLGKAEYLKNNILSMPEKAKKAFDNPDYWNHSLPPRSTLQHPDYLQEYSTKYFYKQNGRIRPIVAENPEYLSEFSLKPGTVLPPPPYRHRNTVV

[9] = target: Receptor tyrosine-protein kinase erbB-4 (Homo sapiens) (UniProt Q15303); conditions: at 10 µM
[10] = target: Focal adhesion kinase 1 (Homo sapiens) (UniProt Q05397); conditions: at 1 µM
Chain of Focal adhesion kinase 1 (Homo sapiens) (Q05397 2-1052 limits assumed): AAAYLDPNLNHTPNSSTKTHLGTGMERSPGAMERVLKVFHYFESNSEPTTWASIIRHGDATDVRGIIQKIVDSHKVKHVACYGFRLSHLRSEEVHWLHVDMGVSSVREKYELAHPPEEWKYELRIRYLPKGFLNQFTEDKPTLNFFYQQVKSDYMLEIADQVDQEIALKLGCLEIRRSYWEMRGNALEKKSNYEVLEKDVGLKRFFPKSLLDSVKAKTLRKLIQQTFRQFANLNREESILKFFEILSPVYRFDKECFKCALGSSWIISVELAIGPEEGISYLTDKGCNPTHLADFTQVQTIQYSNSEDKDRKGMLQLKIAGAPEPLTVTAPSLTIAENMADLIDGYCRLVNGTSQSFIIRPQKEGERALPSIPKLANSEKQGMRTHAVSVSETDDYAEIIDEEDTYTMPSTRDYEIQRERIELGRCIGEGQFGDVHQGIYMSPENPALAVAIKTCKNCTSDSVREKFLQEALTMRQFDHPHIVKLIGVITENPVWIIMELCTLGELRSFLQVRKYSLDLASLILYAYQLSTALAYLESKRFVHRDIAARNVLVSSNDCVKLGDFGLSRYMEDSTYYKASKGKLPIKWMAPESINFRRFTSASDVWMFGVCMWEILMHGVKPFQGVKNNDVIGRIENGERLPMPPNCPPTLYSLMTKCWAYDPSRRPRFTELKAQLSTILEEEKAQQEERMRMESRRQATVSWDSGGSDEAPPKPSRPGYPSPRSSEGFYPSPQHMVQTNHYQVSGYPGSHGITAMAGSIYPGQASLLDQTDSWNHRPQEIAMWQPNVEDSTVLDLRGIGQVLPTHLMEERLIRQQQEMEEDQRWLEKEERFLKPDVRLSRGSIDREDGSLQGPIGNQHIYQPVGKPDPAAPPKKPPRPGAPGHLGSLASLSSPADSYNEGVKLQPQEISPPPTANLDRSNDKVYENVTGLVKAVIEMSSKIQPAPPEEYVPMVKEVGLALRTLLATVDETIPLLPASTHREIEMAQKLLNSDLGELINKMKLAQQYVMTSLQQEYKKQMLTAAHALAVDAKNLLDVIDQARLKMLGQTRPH

Oc1ccc(Nc2nc(-c3ccc(Cl)cc3)cs2)cc1
residual activity [1]: 78%
residual activity [2]: 108%
residual activity [3]: 109%
residual activity [4]: 88% (inactive)
residual activity [5]: 95%
residual activity [6]: 109%
residual activity [7]: 92%
residual activity [8]: 132%
residual activity [9]: 128%
residual activity [10]: 108%
